PubChem BioAssay AID2717 (Broad Institute, 2010)
Where “and” joins values, the source holds several entries; their conditions need not be identical. Identical values can stand only once. The campaign covered roughly 300,000 compounds. About 3,200 (1.1%) were called active. What follows is part of a selection rich in actives, with near analogues and random picks from the rest. A number with no mark means an inactive call. No stated cut-off is given here; in the data, active means inhibition above about 75%; inconclusive means no clear call, values can overlap the other calls; inactive means below that; tested in HMLE shEcad cells.

Assay: growth suppression of cancer stem-like cells – cell-based, luminescence, primary screen (AID 2717)
Conditions: cancer stem cell-like cells viability, at 7.5 µM, hits give high values

Row | Compound | inhibition
1 | C=CC[C@H](CC(=O)OC(C)(C)C)C(=O)OC[C@H]1CCCN1C(=O)[C@H](CC=C)CC(=O)N(CCO)Cc1ccccc1 | 4.1%
2 | O=C(C[C@@H]1C/C=C\CCC(=O)OC[C@@H]2CCCN2C1=O)NCCO | -0.206%
3 | CC(=O)Nc1ccc(/C=C/C(=O)c2ccccc2)cc1 | 2.62%
4 | Cc1c(C(=O)Nc2cccc(S(=O)(=O)N3CCOCC3)c2)oc2ccccc12 | -11%
5 | Cc1ccc(OCCC(=O)Nc2ccc(S(=O)(=O)Nc3nccs3)cc2)cc1 | -5.72%
6 | CCC1(CC)Cc2ccccc2-c2nc3ccccc3c(=O)n21 | 1.88%
7 | Cc1cc(C)c[n+](-c2nc3ccccc3nc2[N-]S(=O)(=O)c2cccs2)c1 | -12.3%
8 | Cc1ccc(C2CC(=O)NC(SCC(=O)OCc3ccccc3)=C2C#N)o1 (stereo not drawn) | 61.5%
9 | CCN(CC)S(=O)(=O)c1ccc(N2CCCC2)c(NC(=O)c2ccc([N+](=O)[O-])o2)c1 | 27.4%
10 | CC1(C)C=C2[C@H]3CC[C@@H]4[C@@]5(C)CCC(=O)C(C)(C)[C@@H]5CC[C@@]4(C)[C@]3(C)CC[C@@]2(C(=O)O)CC1 | 107% (active)
11 | C=C(C)COc1ccc(-c2n[nH]c(C)c2-c2ccccc2)c(O)c1 | -11.5%
12 | O=C(OCC(=O)N1CCCCC1)c1ccc(OC(F)(F)F)cc1 | -0.262%
13 | Cn1cncc1C#Cc1c(-c2ccsc2)sc2ccccc12 | 107% (active)
14 | COc1cc(OC)cc(-c2c(-c3cccs3)c3cc(-c4ccc(OC)cc4F)ccc3n2C)c1 | -6.57%
15 | S=C(Nc1cccc(Cl)c1)Nc1ccc2c(c1)OCCO2 | 4.65%
16 | c1ccc(-c2ccccc2OCCN2CCCCC2)cc1 | 0.336%
17 | CN(CC(=O)NC1CCN(Cc2ccccc2)CC1)S(=O)(=O)c1ccc(Cl)s1 | -6.54%
18 | COc1ccc(-c2cc(C(F)(F)F)nc(NCc3cccnc3)n2)cc1 | 32.4%
19 | CC(=O)Nc1ccc(S(=O)(=O)Nc2ccc(N3CCCCC3)cc2)cc1 | 21.5%
20 | Cc1nnc(N/N=C/c2ccccn2)[nH]c1=O | 121% (active)
21 | O=C(COC(=O)/C=C/c1ccc(Br)o1)Nc1cccc(S(=O)(=O)N2CCOCC2)c1 | -14.4%
22 | CN1CCN(CCCNC(=O)c2ccc(/C=C3\Oc4ccccc4N(Cc4ccc(Cl)cc4)C3=O)cc2)CC1 | 103% (active)
23 | C[C@]12C=CC(=O)C=C1CC[C@@H]1[C@@H]2C(=O)C[C@@]2(C)[C@H]1CC[C@]2(O)C(=O)CO | -3.96% and -10.9%
